Bioassay records (PubChem BioAssay)
A selection: hits, their analogues and other compounds. The true share with any hit is near 12%.
L major viab = Leishmania major promastigote growth inhibition; Leishmania major promastigotes, resazurin fluorescence viability; inhibition, % at 10 µM; 200,000 compounds, 9% hits; AID 1063; in the data active means inhibition above about 50%;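 further: promastigotes grown with compound for 44 hours at 28 °C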
CHOP inhibitor = blocks CHOP induction under ER stress. CHO-K1 CHOP-promoter luciferase, tunicamycin-induced, 15-18 h. inhibition, % at 10 µM. 220,000 compounds, 3.8% hits;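 active means compounds that reduced the stress-induced luciferase reporter signal by more than about 70% of percent inhibition, limit read from the data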;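 further: 0% = tunicamycin plus vehicle and 100% = wells without tunicamycin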
Arbovirus anti = arbovirus infection inhibition; arbovirus infection cell-based antiviral screen; inhibition, % at 10 µM; 200,000 compounds, 0.37% hits; AID 1251; in the data active means inhibition above about 30%
WT yeast gro inh = growth inhibition of WT yeast, mitochondrial fusion screen; mitochondrial fusion phenotypic screen, WT strain; inhibition, % at 10 µM; 190,000 compounds, 2.1% hits; in the data active means inhibition above about 58%; tested in S. cerevisiae
Lmaj promast 1uM = inhibitors of Leishmania major promastigote growth, repeat at 1 uM. shares compounds with L major viab. L. major promastigote growth, resazurin fluorescence, 48 h. inhibition, % at 1 µM. 1,100 compounds, 13% hits. AID 1258;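 active means inhibition above about 50% in both repeat tests, limit read from the data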
The depositor's hits bear a star; / = no result given.

SMILES	L major viab	CHOP inhibitor	Arbovirus anti	WT yeast gro inh	Lmaj promast 1uM
Cc1cc(C(=O)CCl)c(C)n1Cc1ccco1	100*	-143	-31	-7	93*
COc1ccc(-c2nn(-c3ccccc3C)cc2CNCCc2cnc[nH]2)cc1F	96*	-7	-7	-11	-20
COc1ccc2nc(-c3ccccc3)[nH]c2c1	69*	6	-13	/	-5
CC(=O)c1c(C)nc2ccc(Cl)cn12	-6	-23	7	9	/
Cc1c(Br)c([N+](=O)[O-])nn1CCCC(=O)Nc1sc2c(c1C#N)CCC2	82*	9	-2	25	-3
CC(C)NC(=O)COC(=O)c1cccc(NS(=O)(=O)/C=C/c2ccccc2)c1	-3	2	-1	5	/
O=c1[nH]c(=O)c2cc([N+](=O)[O-])cc([N+](=O)[O-])c2[nH]1	91*	17	7	-14	13
CCC(=O)Nc1nc(C)c(-c2csc(Nc3ccccn3)n2)s1	62*	50	-3	33	6
Cc1cc(C)n(S(=O)(=O)/C=C/c2ccccc2)n1	98*	-63	-1	13	-2
CCOC(=O)c1ccccc1NC(=O)Cc1sc(-c2cccnc2)nc1-c1ccc(C)cc1	97*	17	-2	45	-4
Cn1c(C(=O)OCC(=O)NCc2ccco2)cc2sccc21	-4	13	-15	6	/
CNc1nc(Sc2ccc(C)cc2)cc(C(F)(F)F)n1	0	19	-14	20	/
O=C(O)/C=C/S(=O)(=O)c1ccc2ccccc2c1	/	13	/	/	/
Cc1cc(=O)oc2cc(OCC(=O)OCC(=O)Nc3ccc4ccccc4c3)ccc12	0	7	0	-20	/
O=c1nc(SCc2ccccc2Cl)nc(-c2ccc(Cl)cc2)[nH]1	/	44	/	/	/
COC(=O)CCNCCSc1nnc(-c2ccco2)n1Cc1ccccc1	/	-17	/	/	/
COc1cccc(C2C(C(=O)c3ccco3)=C(O)C(=O)N2CCN(C)C)c1OC (centres undefined)	62*	20	5	-39	-8
Cc1nc2ccccn2c(=O)c1CCN1CCC(C(=O)c2ccc(F)cc2)CC1	97*	-8	-2	-7	7
Cc1ccc(-c2cc(-c3ccc(F)cc3)c(C#N)c(N)n2)o1	60*	-22	-4	0	-15
Clc1ccc(CN2C3=NCCCN3c3ccccc32)cc1	100*	30	-22	-3	-10
COc1cc(-c2nc(CN3CCN(c4ncccn4)CC3)c(C)o2)ccc1F	-3	-10	3	8	/
Cc1ccccc1-n1nnnc1Sc1nnnn1-c1ccccc1	100*	-16	-34	-7	19
COc1ccc2nc(N3C(=O)/C(=C/c4ccccc4)NC3=S)sc2c1	61*	33	-11	-2	-13
N/C(=N\OC(=O)CCC1CCCCC1)c1ccc([N+](=O)[O-])cc1	76*	35	15	1	1
CN(C)S(=O)(=O)c1cccn1-c1ncc(C(F)(F)F)cc1Cl	100*	17	0	-12	29
SMILES	L major viab	CHOP inhibitor	Arbovirus anti	WT yeast gro inh	Lmaj promast 1uM
COc1ccc(OC)c(NC(=O)COC(=O)c2c3c(nc4ccccc24)CCCC3)c1	9	5	6	11	/
Cc1noc(C)c1CSc1nc2ccccc2[nH]1	-2	7	0	-5	/
O=c1c2ccccc2[nH]c(=S)n1CCN1CCCC1	-2	42	0	3	/
N#Cc1ccsc1NC(=O)CSc1ncn[nH]1	-4	8	9	-13	/
O=C(N/C=N/OCc1cccc(C(F)(F)F)c1)N1OC[C@@H]2COc3ccc4ccccc4c3[C@@H]21	92*	7	5	36	-3
CN(C)CCOc1ccccc1Cc1ccccc1	100*	22	0	7	89*
CCCSc1nnc(Sc2nnnn2-c2ccccc2)s1	88*	/	-4	7	46
O=C(Nc1ccc(S(=O)(=O)NC2=NCCCCC2)cc1)c1ccc2ccccc2n1	10	22	-2	-7	/
Oc1ccc(-c2nc3c4c(ncn3n2)-c2ccccc2CC42CCCC2)cc1	87*	106*	-39	96*	7
CCCCCn1c(=N)n(CC(O)COc2ccccc2OC)c2ccccc21 (centres undefined)	83*	54	-22	5	6
NC(=O)CC[C@@H]1NC(=O)[C@@H]2CCCN2C(=O)c2cc([N+](=O)[O-])cc(I)c2NCCCC[C@@H](C(=O)NC(CC(=O)O)C(N)=O)NC1=O (some centres undefined)	-5	4	-5	-3	/
CCCCOC(=O)c1ccc(O)cc1	-6	0	0	-7	/
CCC(C)NC(=O)c1cccc(C)c1 (centres undefined)	/	11	/	/	/
CC1(C)CC(NC(=O)CCc2nnc(CCCCc3ccccc3)o2)CCO1 (centres undefined)	-7	0	4	-6	/
CCOc1ccc(NC(=O)c2cn(-c3ccc(OCC)cc3)c(=O)c3cc(OC)c(OC)cc23)cc1	89*	25	-7	21	-9
COc1ccc(Cc2n[nH]c(=S)n2NC(=O)Nc2ccc(Cl)c(Cl)c2)cc1	/	14	/	/	/
Cc1ccc(-c2csc(Nc3ccccc3)[n+]2CCc2ccccc2)cc1	24	27	0	28	/
Cn1c(C(=O)N2CCc3ccccc3C2)cc2c(=O)n3ccccc3nc21	97*	6	-6	-2	-9
CNC(=S)NCc1ccc2[nH]c3c(c2c1)CCCC3	0	16	-1	4	/
CC[C@@H](C)[C@@H](C(=O)N1CCNCC1)n1cc(CCC(=O)O)nn1	-4	12	8	-1	/
CCN=C1S/C(=C\c2ccc(N3CCOCC3)cc2C)C(=O)N1CC	69*	53	-15	-23	-17
Cc1ccccc1N=C1Nc2ccccc2CS1	51*	40	-7	4	6
CN(Cc1ccccc1)C(=O)CC(c1ccccc1)c1cc(Cl)ccc1O (centres undefined)	81*	41	-9	-11	4
CC(C)(C)c1nn(-c2ccccc2)c2nc(Cl)c(C=O)cc12	96*	15	-6	-3	7
CCC(=O)OCc1c(C(F)(F)F)nn(C)c1Sc1ccc(F)cc1	-3	59	8	10	/
SMILES	L major viab	CHOP inhibitor	Arbovirus anti	WT yeast gro inh	Lmaj promast 1uM
CC(=O)n1cc([C@H]2C=C(C(=O)N3CCN(Cc4ccccc4)CC3)O[C@@H](OCc3ccc(CO)cc3)C2)c2ccccc21	31	29	-11	13	/
CN1[C@@H]2CC[C@H]1CC(OC(=O)C(CO)c1ccccc1)C2 (some centres undefined)	-6	18	-8	-8	/
CCn1c2ccccc2c2cc(/C(C)=N/O)ccc21	69*	17	-11	37	-15
Cc1cc(C=O)c2c(c1)C=CC1(Oc3ccccc3C(=O)N1C)O2 (centres undefined)	100*	17	2	-11	-9
FC(F)(F)c1ccc2c(c1)C1C=CCC1C(c1ccncc1)N2 (centres undefined)	88*	43	2	14	-7
Cc1ccc(C(=O)Nc2nc(-c3cccnc3)cs2)o1	-1	36	8	-13	/
COc1ccc(Cl)cc1NC(=S)NNC(=O)c1cccs1	-1	-5	7	13	/
Fc1cc(Br)ccc1NC(=S)Nc1ccccc1	9	-40	17	7	/
